Experimental data published in PubChem BioAssay AID588852 (The Scripps Research Institute Molecular Screening Center, 2011).
In all, about 360,000 compounds went through this assay and about 4,600 (1.3%) were called active.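 Rule for the calls: active = percent inhibition above its own plate's cutoff, namely the mean of that plate's compound wells plus 3 SD; inactive = the rest.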 Shown is part of a subset that was picked to be rich in actives.

target: Muscarinic acetylcholine receptor M1 (Homo sapiens) (UniProt P11229); assay: CHRM1 blockers of acetylcholine calcium response – CHO-K1 cells, Fluo-8 calcium fluorescence, 1536-well, primary screen (AID 588852); settings: CHO-K1 hM1, Fluo-8 calcium fluorescence, ACh EC80 antagonist; at 3 µM; active compounds read high;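 note: peak over basal fluorescence ratio during 140 s after agonist addition; 0% = ACh EC80 plus DMSO and 100% = DMSO alone without agonist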
Sequence (P11229 whole entry, looked up): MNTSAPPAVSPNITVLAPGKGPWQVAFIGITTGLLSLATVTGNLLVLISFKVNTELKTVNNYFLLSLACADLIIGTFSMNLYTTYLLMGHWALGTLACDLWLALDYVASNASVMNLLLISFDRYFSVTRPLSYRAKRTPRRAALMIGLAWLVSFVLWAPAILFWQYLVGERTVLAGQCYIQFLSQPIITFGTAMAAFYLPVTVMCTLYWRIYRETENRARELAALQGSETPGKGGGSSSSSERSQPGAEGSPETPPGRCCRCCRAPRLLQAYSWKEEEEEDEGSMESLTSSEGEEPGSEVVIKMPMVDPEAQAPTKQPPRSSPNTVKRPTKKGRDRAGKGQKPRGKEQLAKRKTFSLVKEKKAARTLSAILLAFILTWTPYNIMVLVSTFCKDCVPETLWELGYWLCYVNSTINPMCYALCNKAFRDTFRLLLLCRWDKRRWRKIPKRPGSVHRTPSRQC

inhibition, inactive:
CN1/C(=c2/s/c(=C3/C(=O)N(c4ccccc4)NC3=Nc3ccccc3)n(C)c2=O)C(C)(C)c2ccccc21 12.2%
Cn1c(=O)n(C)c2cc(S(=O)(=O)Nc3ccc(F)cc3)ccc21 0.75%
CCC(C)C(CO)NC(=O)/C=C/[C@H]1O[C@@H](n2cnc3c(NC(=O)c4ccccc4)ncnc32)[C@H](O)[C@@H]1O (stereo not given in full) 3.77%
O=C(NCCN1CCOCC1)c1ccccc1N1C(=O)[C@@H]2Cc3c([nH]c4ccccc34)C(c3cccc(Cl)c3)N2C1=O (stereo not given in full) 9.91%
CCN(CC(=O)Nc1ccc(S(=O)(=O)N2CCCC2)cc1)CC(=O)Nc1cccc(OC)c1 -10.7%
COC(=O)c1ccc(NC(=O)CN(c2ccc(C)cc2)S(=O)(=O)c2c(C)n[nH]c2C)cc1 -8.36%
CCc1ccc(C(=O)OCC(=O)NCC(F)(F)F)cc1 -11.6%
O=C(CC[C@H]1O[C@@H](n2ccc(=O)[nH]c2=O)[C@H](O)[C@@H]1O)N[C@H](Cc1ccccc1)C(=O)NCc1ccco1 -4.88%
CC(=O)c1c(N)n(C)c(=O)n(C)c1=O -33.5%
Cc1ccnc(NC(=O)C(C)N2C(=O)c3ccccc3C2=O)c1 (stereo not given) -0.26%
Cc1ccc(C(C)C)cc1OCC(=O)Nc1ccccc1N1CCCC1 -19.6%
Nc1ncnc2c1ncn2[C@@H]1O[C@H](C(=O)N2CCSC2)[C@@H](O)[C@H]1O -21.6%
COc1ccccc1C(=O)NC(CCSC)C(=O)N1CCN(C(C)=O)CC1 (stereo not given) -18.2%
O=S1(=O)C[C@@H](N2CCN(CCO)CC2)[C@H](COCc2ccccc2)N1 8.79%
NS(=O)(=O)c1cccc(NC(=O)CC23CC4CC(CC(Br)(C4)C2)C3)c1 6.38%
CSc1ccccc1C(=O)Nc1cccc(C(C)=O)c1 0.3%
Cc1sc2ncn(CC(=O)NCCCC(=O)N3CCN(c4ccccc4F)CC3)c(=O)c2c1C 9.4%
Cn1nccc1NS(=O)(=O)c1ccc(F)cc1 -14.9%
CCCC[C@@H]1CN=C(N)N1CCc1cccc(F)c1 18.6%
CCOCCCNS(=O)(=O)Cc1ccccc1 -12.6%
COc1ccc(C(C)(O)c2nc(-c3ccc(C)c(C)c3)cs2)cc1 (stereo not given) 6.49%
Cc1ccc(NC(=O)CN2CCc3ccccc3C2)cc1C -11%
CC(/C=C/c1ccccc1)=N\NC(=O)C1CC1(C)c1ccccc1 (stereo not given) -3.18%
O=C(/C=C/[C@H]1O[C@@H](n2ccc(=O)[nH]c2=O)[C@H](O)[C@@H]1O)NCc1ccccn1 -44.8%
CN1OC[C@@H]2CN(C(=O)c3cccnc3)[C@H](c3ccc(N4CCCCC4)cc3)C[C@@H]21 -0.12%
C[n+]1cccc(C(=O)O)c1 -30.2%
CCOc1ccc2[nH]c(=S)sc2c1 -3.12%
c1ccc(Cc2c(-c3ccco3)nc3c4ccccc4ccn23)cc1 -25.9%
CN1CCN(NC(=O)c2ccc(S(=O)(=O)N3CCCCCC3)cc2)CC1 -2.56%
CCc1cccc(NC(=O)COC(=O)C2CCN(c3ccc(C(F)(F)F)cn3)CC2)c1 2.01%
O=C(Nc1cccc(Cl)c1N1CCOCC1)c1cccnc1 -2.23%
COc1ccccc1-c1cnn2c(N3CCOCC3)cc(C)nc12 -0.68%
CCNS(=O)(=O)c1ccc(CCC(=O)N2CCN(c3cc(Cl)ccc3C)CC2)cc1 13.9%
Cc1cccc(C)c1NC(=O)c1ccc(CN2CCc3ccccc3C2)cc1 4.61%
Cc1ccc(C)c(NC(=O)CN(C)C(=O)COc2ccc3ccccc3c2)c1 -15%
Cc1ccc(CC(=O)Nc2ccc(S(=O)(=O)N3CCOCC3)cc2)cc1C -11.9%

inhibition, active:
C[C@@H](CN1CCC[C@H]1CN1C(N)=NC[C@@H]1Cc1ccccc1)N1C[C@@H](Cc2ccccc2)N(CCCC2CCCC2)C1=N 93.1%
O=C(NCC(=O)N(Cc1cccs1)C(C(=O)NC1CCCCC1)c1ccco1)c1cccs1 (stereo not given) 35.6%
Cc1ccc(S(=O)(=O)N2CCN(c3ncnc4ccccc34)CC2)cc1 35.8%
Cc1onc(-c2ccccc2)c1-c1nnc(COC(=O)c2ccc(N(C)C)cc2)o1 99.9%
O=C(Cc1ccc(Cl)cc1)NC(=S)Nc1ccccc1O 64.7%
COc1ccccc1CNc1nc(Nc2ccccc2Cl)c2sccc2n1 30.1%
COc1ccc(C(c2nnnn2C2CCCC2)N2CCN(C/C=C/c3ccccc3)CC2)cc1 (stereo not given) 48.7%
O=C(CSc1nc(=O)n2ccccc2n1)Nc1ccc2c(c1)OCCO2 35.3%
CCOc1ccc(Nc2nc(Cc3nnc(SCC(=O)c4ccc(C)cc4)o3)cs2)cc1 13%
